Drawing on publication PMC7862700, “An all-to-all approach to the identification of sequence-specific readers for epigenetic DNA modifications on cytosine”, this text covers binding signal for one sequence.

Holding throughout (experiment): DAPPL (digital affinity profiling via proximity ligation, sequencing); 10 mM Tris-HCl pH 7.5, 50 mM NaCl, 1 mM DTT, 4% glycerol, room temperature, 30 min; GST-TFs on glutathione beads, 16-mer random dsDNA library, 0.1% formaldehyde crosslink after washing; high values mean tight binding
Assay [1] has as its target T1, FLI1 (Homo sapiens, UniProt Q01543 1-452).
T1 sequence: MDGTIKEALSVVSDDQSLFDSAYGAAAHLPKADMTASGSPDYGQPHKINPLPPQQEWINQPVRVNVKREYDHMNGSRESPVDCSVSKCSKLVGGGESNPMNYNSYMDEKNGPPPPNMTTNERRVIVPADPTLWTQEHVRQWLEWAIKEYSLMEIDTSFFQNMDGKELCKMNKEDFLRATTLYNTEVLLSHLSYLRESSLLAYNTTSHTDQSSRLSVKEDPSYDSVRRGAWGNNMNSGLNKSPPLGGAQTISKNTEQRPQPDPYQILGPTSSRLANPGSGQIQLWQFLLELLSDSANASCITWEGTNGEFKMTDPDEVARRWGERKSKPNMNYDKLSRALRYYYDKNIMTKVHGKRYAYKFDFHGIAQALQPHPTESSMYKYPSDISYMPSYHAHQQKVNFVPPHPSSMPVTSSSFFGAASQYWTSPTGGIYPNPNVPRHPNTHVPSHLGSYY
To be noted: protein: recombinant; tags: N-terminal GST; dsDNA, one strand shown. The gist of the method:
(§1)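 In yeast, human transcription factors were expressed with a GST fusion, then pulled down on glutathione beads and given DNA barcodes. Pooled with a tag-only sample, they were exposed to 200 nmole of a 16-mer random double-stranded DNA library (Tris/NaCl/DTT/glycerol buffer, room temperature, 30 min), washed, crosslinked with 0.1% formaldehyde, proximity-ligated using BsaI/T4 ligase for 1 h at 37 °C, PCR-amplified and read on an Illumina NextSeq500. Each hexamer's frequency of reads for a factor, divided by the matching frequency for the tag-only sample, gives the binding signal.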

The target of assay [2] is T2, ELK1 (Homo sapiens, UniProt P19419 1-428).
T2 sequence: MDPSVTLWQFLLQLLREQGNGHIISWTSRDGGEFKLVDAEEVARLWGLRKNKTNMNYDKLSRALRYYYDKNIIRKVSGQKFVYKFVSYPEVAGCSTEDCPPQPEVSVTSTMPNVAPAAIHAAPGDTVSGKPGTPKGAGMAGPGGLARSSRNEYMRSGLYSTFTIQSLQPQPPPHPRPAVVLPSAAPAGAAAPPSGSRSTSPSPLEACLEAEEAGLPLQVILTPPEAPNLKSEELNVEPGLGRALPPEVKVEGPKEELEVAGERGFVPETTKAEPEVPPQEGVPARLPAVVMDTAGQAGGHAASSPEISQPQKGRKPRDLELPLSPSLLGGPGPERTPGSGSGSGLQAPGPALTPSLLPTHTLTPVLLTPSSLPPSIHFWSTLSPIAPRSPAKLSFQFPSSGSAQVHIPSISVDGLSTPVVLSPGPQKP
To be noted: protein: recombinant; tags: N-terminal GST; dsDNA, one strand shown. The gist of the method:
as §1

Assay [3] concerns the target T3, GABPA (Homo sapiens, UniProt Q06546 1-454).
T3 sequence: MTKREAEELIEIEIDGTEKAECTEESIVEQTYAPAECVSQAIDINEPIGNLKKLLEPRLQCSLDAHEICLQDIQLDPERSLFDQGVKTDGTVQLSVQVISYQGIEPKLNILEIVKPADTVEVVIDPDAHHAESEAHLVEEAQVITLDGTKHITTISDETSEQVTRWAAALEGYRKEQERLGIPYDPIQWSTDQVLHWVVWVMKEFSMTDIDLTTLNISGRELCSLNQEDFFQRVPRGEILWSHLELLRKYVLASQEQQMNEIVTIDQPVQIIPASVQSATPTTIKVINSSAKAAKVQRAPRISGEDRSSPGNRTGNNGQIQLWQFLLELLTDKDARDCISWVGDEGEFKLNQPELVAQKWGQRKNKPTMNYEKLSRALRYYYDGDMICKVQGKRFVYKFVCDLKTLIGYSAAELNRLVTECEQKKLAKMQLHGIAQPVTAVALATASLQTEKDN
To be noted: protein: recombinant; tags: N-terminal GST; dsDNA, one strand shown. The gist of the method:
as §1

Assay [4] deals with T4, ERG (Homo sapiens, UniProt P11308 1-479).
T4 sequence: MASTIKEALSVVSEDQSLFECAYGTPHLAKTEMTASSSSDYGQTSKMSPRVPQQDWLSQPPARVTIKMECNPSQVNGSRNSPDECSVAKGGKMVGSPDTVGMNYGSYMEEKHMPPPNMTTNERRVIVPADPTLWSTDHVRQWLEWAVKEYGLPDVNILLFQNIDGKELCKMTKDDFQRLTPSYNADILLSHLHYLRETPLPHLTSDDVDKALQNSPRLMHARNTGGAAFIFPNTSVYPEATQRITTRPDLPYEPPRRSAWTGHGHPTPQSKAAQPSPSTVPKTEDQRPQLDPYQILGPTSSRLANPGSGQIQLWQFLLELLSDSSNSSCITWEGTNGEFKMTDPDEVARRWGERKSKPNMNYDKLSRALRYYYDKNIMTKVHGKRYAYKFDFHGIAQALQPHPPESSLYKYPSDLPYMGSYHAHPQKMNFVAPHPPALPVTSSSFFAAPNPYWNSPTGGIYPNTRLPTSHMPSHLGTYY
To be noted: protein: recombinant; tags: N-terminal GST; dsDNA, one strand shown. The gist of the method: as §1

The target in assay [5] is ELF1 (Homo sapiens, UniProt P32519 1-619). To be noted: protein: recombinant; tags: N-terminal GST; dsDNA, one strand shown. Summed up: as §1
Sequence of ELF1 (P32519 whole entry): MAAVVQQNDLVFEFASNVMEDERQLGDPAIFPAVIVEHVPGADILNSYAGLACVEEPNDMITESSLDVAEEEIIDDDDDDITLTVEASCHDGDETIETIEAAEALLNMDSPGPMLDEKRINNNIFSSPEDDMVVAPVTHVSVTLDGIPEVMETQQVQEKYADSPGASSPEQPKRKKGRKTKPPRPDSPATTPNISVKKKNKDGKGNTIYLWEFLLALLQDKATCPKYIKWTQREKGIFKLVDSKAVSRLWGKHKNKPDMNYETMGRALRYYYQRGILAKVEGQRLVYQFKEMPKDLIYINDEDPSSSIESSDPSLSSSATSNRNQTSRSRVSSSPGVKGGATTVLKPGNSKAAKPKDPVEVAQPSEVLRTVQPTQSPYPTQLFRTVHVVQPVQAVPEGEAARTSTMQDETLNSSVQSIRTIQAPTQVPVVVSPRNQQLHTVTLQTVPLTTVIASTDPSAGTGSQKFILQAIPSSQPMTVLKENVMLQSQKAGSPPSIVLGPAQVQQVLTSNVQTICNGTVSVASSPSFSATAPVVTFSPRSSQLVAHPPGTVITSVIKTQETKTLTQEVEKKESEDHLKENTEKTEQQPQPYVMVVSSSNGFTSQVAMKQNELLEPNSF
Assay [6] addresses T5, EHF (Homo sapiens, UniProt Q9NZC4 1-300).
T5 sequence: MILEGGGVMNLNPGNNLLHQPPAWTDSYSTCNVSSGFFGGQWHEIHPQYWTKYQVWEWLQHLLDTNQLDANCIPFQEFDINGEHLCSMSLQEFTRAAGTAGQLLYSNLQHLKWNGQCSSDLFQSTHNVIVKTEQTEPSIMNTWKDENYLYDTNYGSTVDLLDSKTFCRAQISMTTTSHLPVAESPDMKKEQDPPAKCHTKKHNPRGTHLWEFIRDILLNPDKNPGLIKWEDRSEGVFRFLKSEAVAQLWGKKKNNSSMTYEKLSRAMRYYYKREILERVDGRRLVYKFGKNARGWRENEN
To be noted: protein: recombinant; tags: N-terminal GST; dsDNA, one strand shown. The gist of the method: as §1

The target in assay [7] is SPI1 (Homo sapiens, UniProt P17947 1-270). To be noted: protein: recombinant; tags: N-terminal GST; dsDNA, one strand shown. The gist of the method:
as §1

The target of assay [8] is SPIB (Homo sapiens, UniProt Q01892 1-262). To be noted: protein: recombinant; tags: N-terminal GST; dsDNA, one strand shown. The gist of the method: as §1
Sequence of SPIB (Q01892 whole entry): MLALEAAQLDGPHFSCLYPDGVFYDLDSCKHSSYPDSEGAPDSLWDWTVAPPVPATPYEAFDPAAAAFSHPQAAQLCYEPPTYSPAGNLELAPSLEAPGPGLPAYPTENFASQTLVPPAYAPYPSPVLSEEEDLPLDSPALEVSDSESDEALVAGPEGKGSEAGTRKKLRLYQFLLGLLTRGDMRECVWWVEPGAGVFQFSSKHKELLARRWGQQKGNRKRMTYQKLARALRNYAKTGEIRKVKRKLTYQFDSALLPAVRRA
The target in assay [9] is T6, ELK3 (Homo sapiens, UniProt P41970 1-407).
T6 sequence: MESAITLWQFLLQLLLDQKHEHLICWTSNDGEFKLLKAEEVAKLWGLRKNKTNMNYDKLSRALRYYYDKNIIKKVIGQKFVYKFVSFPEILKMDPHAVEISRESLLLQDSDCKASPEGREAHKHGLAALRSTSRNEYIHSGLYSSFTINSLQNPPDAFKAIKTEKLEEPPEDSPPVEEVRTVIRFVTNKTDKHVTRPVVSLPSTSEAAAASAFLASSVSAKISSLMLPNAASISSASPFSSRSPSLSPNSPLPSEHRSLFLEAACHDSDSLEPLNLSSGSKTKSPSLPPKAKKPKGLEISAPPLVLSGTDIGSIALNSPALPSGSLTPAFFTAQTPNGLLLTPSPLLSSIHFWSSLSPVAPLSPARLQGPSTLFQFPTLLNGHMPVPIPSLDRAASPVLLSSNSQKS
To be noted: protein: recombinant; tags: N-terminal GST; dsDNA, one strand shown. Summed up:
as §1

Assay [10] deals with T7, FEV (Homo sapiens, UniProt Q99581 1-238).
T7 sequence: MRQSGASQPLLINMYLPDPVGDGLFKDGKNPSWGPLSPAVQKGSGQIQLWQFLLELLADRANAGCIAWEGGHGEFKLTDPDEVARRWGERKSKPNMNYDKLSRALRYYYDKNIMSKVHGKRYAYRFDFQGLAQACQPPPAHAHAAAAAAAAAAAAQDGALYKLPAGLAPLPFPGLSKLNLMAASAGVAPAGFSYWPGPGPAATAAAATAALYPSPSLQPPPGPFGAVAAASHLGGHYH
Particulars: protein: recombinant; tags: N-terminal GST; dsDNA, one strand shown. Summed up:
as §1

Assay [11] deals with ETV5 (Homo sapiens, UniProt P41161 1-510). Particulars: protein: recombinant; tags: N-terminal GST; dsDNA, one strand shown. Summed up:
as §1

Assay [12] concerns the target HSF1 (Homo sapiens, UniProt Q00613 1-529). To be noted: protein: recombinant; tags: N-terminal GST; chain copies: 3; dsDNA, one strand shown. The gist of the method:
as §1

Assay [13] deals with T8, SPIC (Homo sapiens, UniProt Q8N5J4 1-248).
T8 sequence: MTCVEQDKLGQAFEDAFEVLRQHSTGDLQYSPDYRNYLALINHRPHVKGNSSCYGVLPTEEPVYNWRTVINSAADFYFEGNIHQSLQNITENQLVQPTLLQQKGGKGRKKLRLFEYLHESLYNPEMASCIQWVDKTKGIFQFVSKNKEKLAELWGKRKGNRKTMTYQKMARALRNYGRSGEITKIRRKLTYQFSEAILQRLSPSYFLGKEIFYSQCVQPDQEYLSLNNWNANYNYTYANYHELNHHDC
Particulars: protein: recombinant; tags: N-terminal GST; dsDNA, one strand shown. Summed up: as §1

Assay [14] deals with ELF4 (Homo sapiens, UniProt Q99607 1-663). Particulars: protein: recombinant; tags: N-terminal GST; dsDNA, one strand shown. The gist of the method:
as §1

Assay [15] deals with T9, ELK4 (Homo sapiens, UniProt P28324-2 1-405).
T9 sequence: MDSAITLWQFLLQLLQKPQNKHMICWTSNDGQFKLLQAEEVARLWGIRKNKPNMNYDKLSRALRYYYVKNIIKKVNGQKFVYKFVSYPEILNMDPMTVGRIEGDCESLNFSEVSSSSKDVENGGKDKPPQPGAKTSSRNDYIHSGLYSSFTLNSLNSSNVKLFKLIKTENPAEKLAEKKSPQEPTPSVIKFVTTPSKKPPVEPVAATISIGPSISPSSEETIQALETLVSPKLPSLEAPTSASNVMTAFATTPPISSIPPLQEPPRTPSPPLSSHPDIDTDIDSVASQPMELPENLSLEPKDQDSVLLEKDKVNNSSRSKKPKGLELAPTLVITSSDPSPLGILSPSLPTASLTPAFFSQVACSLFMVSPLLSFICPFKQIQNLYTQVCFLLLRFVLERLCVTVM
To be noted: protein: recombinant; tags: N-terminal GST; dsDNA, one strand shown. Summed up: as §1

Assay [16] has as its target T10, ETV2 (Homo sapiens, UniProt O00321 1-342).
T10 sequence: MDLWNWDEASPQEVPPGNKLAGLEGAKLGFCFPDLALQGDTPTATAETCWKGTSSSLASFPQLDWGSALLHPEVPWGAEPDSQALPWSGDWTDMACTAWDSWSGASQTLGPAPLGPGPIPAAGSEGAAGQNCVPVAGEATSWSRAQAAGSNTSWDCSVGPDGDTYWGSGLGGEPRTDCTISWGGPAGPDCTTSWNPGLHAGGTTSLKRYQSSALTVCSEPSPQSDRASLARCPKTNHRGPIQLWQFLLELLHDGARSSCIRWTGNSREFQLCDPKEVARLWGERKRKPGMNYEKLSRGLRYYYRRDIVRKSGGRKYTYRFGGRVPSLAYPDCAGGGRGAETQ
Particulars: protein: recombinant; tags: N-terminal GST; dsDNA, one strand shown. Summed up: as §1

For assay [17], the target named is T11, ELF3 (Homo sapiens, UniProt P78545 1-371).
T11 sequence: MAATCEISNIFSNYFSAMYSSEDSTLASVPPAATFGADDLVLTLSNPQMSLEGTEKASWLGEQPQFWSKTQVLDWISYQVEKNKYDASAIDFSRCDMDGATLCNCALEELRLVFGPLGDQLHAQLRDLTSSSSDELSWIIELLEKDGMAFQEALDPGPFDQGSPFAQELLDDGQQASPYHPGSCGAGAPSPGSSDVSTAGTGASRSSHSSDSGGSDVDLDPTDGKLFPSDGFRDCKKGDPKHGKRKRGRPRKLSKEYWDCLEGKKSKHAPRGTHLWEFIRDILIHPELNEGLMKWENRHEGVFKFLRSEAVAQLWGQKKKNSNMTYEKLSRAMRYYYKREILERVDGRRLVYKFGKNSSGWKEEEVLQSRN
Particulars: protein: recombinant; tags: N-terminal GST; dsDNA, one strand shown. Summed up:
as §1

The target of assay [18] is CRX (Homo sapiens, UniProt O43186 1-299). To be noted: protein: recombinant; tags: N-terminal GST; dsDNA, one strand shown. Summed up: as §1
Sequence of CRX (O43186 whole entry): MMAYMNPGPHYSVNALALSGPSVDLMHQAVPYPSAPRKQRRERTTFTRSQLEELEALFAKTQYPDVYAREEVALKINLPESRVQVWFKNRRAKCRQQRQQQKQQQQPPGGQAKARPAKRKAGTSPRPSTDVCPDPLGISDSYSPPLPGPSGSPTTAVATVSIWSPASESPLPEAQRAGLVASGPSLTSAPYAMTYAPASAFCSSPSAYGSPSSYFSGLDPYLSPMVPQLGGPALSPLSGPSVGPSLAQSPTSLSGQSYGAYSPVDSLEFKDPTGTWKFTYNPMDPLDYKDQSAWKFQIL
The target in assay [19] is ETV1 (Homo sapiens, UniProt P50549 1-477). Particulars: protein: recombinant; tags: N-terminal GST; dsDNA, one strand shown. The gist of the method:
as §1

Sequence of HSF1 (Q00613 whole entry): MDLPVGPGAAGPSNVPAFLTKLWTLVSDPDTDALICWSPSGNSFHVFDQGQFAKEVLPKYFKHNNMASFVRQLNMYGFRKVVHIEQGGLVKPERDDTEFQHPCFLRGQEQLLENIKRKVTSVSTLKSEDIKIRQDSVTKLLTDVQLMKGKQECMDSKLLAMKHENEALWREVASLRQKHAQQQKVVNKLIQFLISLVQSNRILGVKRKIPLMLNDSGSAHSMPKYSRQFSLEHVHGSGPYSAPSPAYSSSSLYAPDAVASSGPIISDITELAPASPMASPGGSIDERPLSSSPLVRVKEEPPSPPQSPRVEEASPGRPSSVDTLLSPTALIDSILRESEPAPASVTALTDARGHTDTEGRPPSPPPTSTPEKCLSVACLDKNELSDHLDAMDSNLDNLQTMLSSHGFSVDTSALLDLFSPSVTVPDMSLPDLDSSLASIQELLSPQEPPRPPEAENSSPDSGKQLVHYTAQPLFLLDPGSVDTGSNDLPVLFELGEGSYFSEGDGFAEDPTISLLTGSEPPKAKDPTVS
Sequence of ELF4 (Q99607 whole entry): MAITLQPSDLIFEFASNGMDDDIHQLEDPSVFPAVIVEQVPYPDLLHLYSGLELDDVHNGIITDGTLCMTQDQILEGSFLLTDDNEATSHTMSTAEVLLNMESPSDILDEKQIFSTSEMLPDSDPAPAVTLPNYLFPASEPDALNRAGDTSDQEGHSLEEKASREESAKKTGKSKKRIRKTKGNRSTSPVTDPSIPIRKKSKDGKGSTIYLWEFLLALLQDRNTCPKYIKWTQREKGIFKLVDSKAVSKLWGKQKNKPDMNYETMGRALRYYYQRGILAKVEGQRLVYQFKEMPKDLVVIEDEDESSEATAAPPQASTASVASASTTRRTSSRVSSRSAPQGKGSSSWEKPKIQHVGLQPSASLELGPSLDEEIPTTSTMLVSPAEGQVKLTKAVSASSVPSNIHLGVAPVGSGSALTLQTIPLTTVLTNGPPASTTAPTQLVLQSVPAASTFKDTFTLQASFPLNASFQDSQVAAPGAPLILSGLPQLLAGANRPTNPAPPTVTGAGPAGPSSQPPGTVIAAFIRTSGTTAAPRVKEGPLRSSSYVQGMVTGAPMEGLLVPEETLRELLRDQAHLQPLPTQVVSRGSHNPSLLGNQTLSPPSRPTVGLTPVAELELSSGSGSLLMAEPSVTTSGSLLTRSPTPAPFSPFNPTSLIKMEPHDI
Sequence of ETV1 (P50549 whole entry): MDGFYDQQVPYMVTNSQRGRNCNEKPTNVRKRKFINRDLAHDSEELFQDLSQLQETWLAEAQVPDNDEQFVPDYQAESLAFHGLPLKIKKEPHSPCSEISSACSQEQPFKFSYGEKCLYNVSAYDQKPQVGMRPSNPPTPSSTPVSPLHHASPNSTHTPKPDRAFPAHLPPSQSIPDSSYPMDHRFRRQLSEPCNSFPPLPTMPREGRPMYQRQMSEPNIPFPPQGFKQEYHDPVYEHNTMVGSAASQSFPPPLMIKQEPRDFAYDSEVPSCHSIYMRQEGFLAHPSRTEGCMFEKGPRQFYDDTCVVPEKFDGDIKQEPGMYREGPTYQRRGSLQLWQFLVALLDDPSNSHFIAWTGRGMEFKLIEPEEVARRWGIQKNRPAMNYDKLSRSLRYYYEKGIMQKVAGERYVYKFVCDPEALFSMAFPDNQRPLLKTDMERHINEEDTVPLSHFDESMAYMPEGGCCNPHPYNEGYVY
Sequence of ETV5 (P41161 whole entry): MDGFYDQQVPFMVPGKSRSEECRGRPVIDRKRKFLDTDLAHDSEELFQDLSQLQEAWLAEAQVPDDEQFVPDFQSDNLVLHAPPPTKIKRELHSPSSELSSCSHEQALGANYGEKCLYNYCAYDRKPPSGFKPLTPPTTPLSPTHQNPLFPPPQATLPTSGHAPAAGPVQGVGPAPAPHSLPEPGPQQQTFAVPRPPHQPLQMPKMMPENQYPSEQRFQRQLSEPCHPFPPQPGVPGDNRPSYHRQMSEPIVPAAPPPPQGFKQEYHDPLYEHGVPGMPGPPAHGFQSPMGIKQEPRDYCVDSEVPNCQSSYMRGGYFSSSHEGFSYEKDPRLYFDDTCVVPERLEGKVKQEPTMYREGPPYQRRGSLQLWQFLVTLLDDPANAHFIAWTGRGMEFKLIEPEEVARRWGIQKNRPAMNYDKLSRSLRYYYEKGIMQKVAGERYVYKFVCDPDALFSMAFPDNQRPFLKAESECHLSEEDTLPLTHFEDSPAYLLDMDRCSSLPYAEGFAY

Take AATTTG: the binding signal was 1.35 fold enrichment (6-mer frequency, TF over GST control) in [1]; 1.22 fold enrichment (6-mer frequency, TF over GST control) in [2]; 1.33 fold enrichment (6-mer frequency, TF over GST control) in assay [3]; 1.26 fold enrichment (6-mer frequency, TF over GST control) in assay [4]; 1.26 fold enrichment (6-mer frequency, TF over GST control) in assay [5]; 1.23 fold enrichment (6-mer frequency, TF over GST control) in assay [6]. The binding signal in [7] is 1.33 fold enrichment (6-mer frequency, TF over GST control); in assay [8], 1.34 fold enrichment (6-mer frequency, TF over GST control); in [9], 1.12 fold enrichment (6-mer frequency, TF over GST control); in assay [10], 1.39 fold enrichment (6-mer frequency, TF over GST control); in assay [11] it was 1.25 fold enrichment (6-mer frequency, TF over GST control); in assay [12], 1.26 fold enrichment (6-mer frequency, TF over GST control). For the same sequence, the binding signal in assay [13] was 1.41 fold enrichment (6-mer frequency, TF over GST control); in assay [14], 1.26 fold enrichment (6-mer frequency, TF over GST control); in assay [15] it was 1.34 fold enrichment (6-mer frequency, TF over GST control); in assay [16] it was 1.16 fold enrichment (6-mer frequency, TF over GST control); in [17], 1.32 fold enrichment (6-mer frequency, TF over GST control); in assay [18], 1.33 fold enrichment (6-mer frequency, TF over GST control). Besides, in assay [19], the binding signal is 1.28 fold enrichment (6-mer frequency, TF over GST control).
